Assay results: the antibiotic and cytotoxicity screens of Wong et al. (2023)
About 3,300 (8.5%) of roughly 39,000 compounds were called active. The entries come from a sample that favours actives as a whole.

These molecules were tested on HepG2 (assay: cytotoxicity call (relative viability < 0.9)). Conditions: 10 µM.
In the case of `C[C@@H]1CN([C@H](C)CO)C(=O)c2cccc(NC(=O)Nc3cccc4ccccc34)c2O[C@@H]1CN(C)Cc1ccc(C(=O)Nc2ccccc2N)cc1`, the cytotoxicity call is reported as “inactive”. With `COc1cc(Nc2ncc(F)c(Nc3ccc4c(n3)N(COP(=O)(O)O)C(=O)C(C)(C)O4)n2)cc(OC)c1OC` the cytotoxicity call was “active”. For `C[C@H]1CN([C@@H](C)CO)C(=O)c2cc(NC(=O)Nc3ccccc3)ccc2O[C@H]1CN(C)Cc1ccc(Cl)c(Cl)c1`, the cytotoxicity call was “active”. For `C[C@H](CO)N1C[C@H](C)[C@H](CN(C)C(=O)NC2CCCCC2)OCCCC[C@H](C)Oc2ccc(NS(=O)(=O)c3cccs3)cc2C1=O`, the cytotoxicity call was “inactive”. For `C[C@H](CO)N1C[C@H](C)[C@H](CN(C)S(=O)(=O)c2ccc(F)cc2)Oc2ncc(C#Cc3ccc(F)cc3)cc2C1=O`, the cytotoxicity call was “active”. In the case of `C[N+](C)(C)CCCCCCNC(=O)[C@@H]1C[C@@H]2C(=O)N[C@@H](CCCC[N+](C)(C)C)C(=O)N2[C@@H]1c1ccc(O)cc1`, the cytotoxicity call is reported as “inactive”. With `O=C(C[C@H]1CC[C@H]2[C@@H](COC[C@H](O)CN2Cc2cc(F)ccc2F)O1)N[C@H]1CCN(Cc2ccccc2)C1` the cytotoxicity call was “inactive”. `O=C(C[C@@H]1CC[C@H]2[C@@H](COC[C@@H](O)CN2S(=O)(=O)c2ccccc2)O1)N[C@@H]1CCN(Cc2ccccc2)C1` was tested, and the cytotoxicity call was “inactive”. In the case of `COc1ccc([Si](C)(C)[C@H]2[C@H](CCO)O[C@@]3(C(=O)N(Cc4ccc(N5C(=O)c6cccc7cccc5c67)cc4)c4ccccc43)[C@@H]2C)cc1`, the cytotoxicity call is reported as “active”. With `C[C@H]1O[C@@H](OC(=O)[C@]23CCC(C)(C)C[C@H]2C2=CC[C@H]4[C@@]5(C)CC[C@H](O[C@@H]6O[C@H](C(=O)O)[C@@H](O)[C@H](O[C@@H]7OC[C@@H](O)[C@H](O)[C@H]7O)[C@H]6O[C@@H]6O[C@H](CO)[C@H](O)[C@H](O)[C@H]6O)[C@@](C)(C=O)[C@@H]5CC[C@@]4(C)[C@]2(C)C[C@H]3O)[C@H](O[C@H]2O[C@@H](CO)[C@@H](O)[C@@H](O)[C@@H]2O)[C@@H](O)[C@H]1O[C@@H]1O[C@H](C)[C@@H](O[C@H]2OC[C@@H](O)[C@@H](O)[C@@H]2O)[C@H](O)[C@@H]1O` the cytotoxicity call was “inactive”. `CC(C)NC(=O)Nc1cccc2c1O[C@@H](CN(C)C(=O)Nc1ccc3c(c1)OCO3)[C@@H](C)CN([C@H](C)CO)C2=O` was tested, and the cytotoxicity call was “inactive”. In the case of `CN1CCN(C(=O)C[C@@H]2CC[C@@H]3[C@H](COC[C@@H](O)CN3S(=O)(=O)c3cccc(Cl)c3)O2)CC1`, the cytotoxicity call is reported as “inactive”. In the case of `O=C(C[C@H]1CC[C@H](NC(=O)c2cccnc2)[C@@H](CO)O1)NCCN1CCCCC1`, the cytotoxicity call is reported as “inactive”. In the case of `CC(C)c1c(O)ccc2c1CCC1C(C)(C)CCCC21C` (stereo not given), the cytotoxicity call is reported as “inactive”. With `Cc1ccc(S(=O)(=O)Nc2ccc3c(c2)C(=O)N([C@H](C)CO)C[C@@H](C)[C@@H](CN(C)Cc2ccccc2)OCCCC[C@@H](C)O3)cc1` the cytotoxicity call was “inactive”. For `C[C@H]1CN([C@@H](C)CO)C(=O)c2cc(NC(=O)Nc3cccc4ccccc34)ccc2O[C@@H]1CN(C)C(=O)Nc1ccc(F)cc1`, the cytotoxicity call was “inactive”. For `C[C@@H]1CN([C@@H](C)CO)C(=O)CCCn2cc(nn2)CO[C@H]1CN(C)C(=O)Nc1ccc(N2CCCCC2)cc1`, the cytotoxicity call was “inactive”. For `C[C@@H]1CCCCO[C@H](CN(C)C(=O)Nc2ccc(C(F)(F)F)cc2)[C@H](C)CN([C@@H](C)CO)C(=O)c2cc(NC(=O)C3CCCCC3)ccc2O1`, the cytotoxicity call was “inactive”. In the case of `COCC(=O)N1C[C@H](C)[C@H](OC)CN(C)C(=O)c2cc(NC(=O)c3ccc(F)cc3)ccc2OC[C@@H]1C`, the cytotoxicity call is reported as “inactive”. With `Cc1ccc(S(=O)(=O)Nc2ccc3c(c2)C(=O)N([C@H](C)CO)C[C@@H](C)[C@H](CN(C)S(=O)(=O)c2ccc(F)cc2)OCCCC[C@@H](C)O3)cc1` the cytotoxicity call was “inactive”. In the case of `C[C@H](CO)N1C[C@H](C)[C@H](CN(C)Cc2ccc(C(F)(F)F)cc2)Oc2ccc(NS(=O)(=O)c3ccc(Cl)cc3)cc2CC1=O`, the cytotoxicity call is reported as “active”. For `COc1ccc(NC(=O)N(C)C[C@@H]2OCCCC[C@@H](C)Oc3ccc(NS(=O)(=O)c4ccc(F)cc4)cc3C(=O)N([C@H](C)CO)C[C@@H]2C)cc1`, the cytotoxicity call was “inactive”. For `Cn1cccc1C(=O)NCc1cn2c(n1)CN(S(C)(=O)=O)CC2`, the cytotoxicity call was “inactive”. With `C[C@H](CO)N1C[C@H](C)[C@H](CN(C)S(C)(=O)=O)OCCCC[C@H](C)Oc2ccc(NS(C)(=O)=O)cc2C1=O` the cytotoxicity call was “inactive”. `CC(C)(C)[S@@](=O)N1Cc2cc(C(=O)N3CCCCC3)nc(-c3cccc(-c4ccc(F)cc4)c3)c2[C@H]1CCO` was tested, and the cytotoxicity call was “inactive”. In the case of `COCC#Cc1ccc2c(c1)O[C@@H](CN(C)C(=O)c1ccccc1F)[C@@H](C)CN([C@@H](C)CO)S2(=O)=O`, the cytotoxicity call is reported as “inactive”. `C[C@@H]1CN([C@@H](C)CO)S(=O)(=O)c2ccc(C#CC3(O)CCCC3)cc2O[C@H]1CN(C)C(=O)Cc1ccncc1` was tested, and the cytotoxicity call was “inactive”. In the case of `C[C@H](CO)N1C[C@H](C)[C@@H](CN(C)S(=O)(=O)c2cn(C)cn2)Oc2c(NC(=O)CCCN(C)C)cccc2C1=O`, the cytotoxicity call is reported as “inactive”. For `COc1ccc(S(=O)(=O)N(C)C[C@H]2Oc3c(NC(=O)Nc4cccc5ccccc45)cccc3C(=O)N([C@@H](C)CO)C[C@@H]2C)cc1`, the cytotoxicity call was “active”. With `CCCCc1nc(-c2ccc(OCCCN(CC)CC)cc2)cn1-c1ccc(Oc2ccc(Cl)cc2)cc1` the cytotoxicity call was “active”. `C[C@@H]1CCCCO[C@H](CN(C)C(=O)C2CCCCC2)[C@H](C)CN([C@@H](C)CO)C(=O)c2cc(NS(=O)(=O)c3cccs3)ccc2O1` was tested, and the cytotoxicity call was “inactive”. In the case of `O=C(C[C@@H]1CC[C@@H]2[C@H](COC[C@H](O)CN2S(=O)(=O)c2ccc(Cl)cc2)O1)NCCN1CCCCC1`, the cytotoxicity call is reported as “inactive”. For `COCCOC(=O)N1C(=O)[C@@]2(c3cc(C#CCCO)ccc31)[C@H](c1ccc(O)cc1)N1[C@H](c3ccccc3)[C@H](c3ccccc3)OC(=O)[C@H]1[C@@H]2C(=O)N1CCc2cc(OC)c(OC)cc2C1`, the cytotoxicity call was “inactive”. `COc1ccc(NC(=O)Nc2ccc3c(c2)C(=O)N([C@H](C)CO)C[C@@H](C)[C@@H](CN(C)Cc2ccccc2)OCCCC[C@@H](C)O3)cc1` was tested, and the cytotoxicity call was “inactive”. `C[C@@H]1CN([C@H](C)CO)S(=O)(=O)c2ccc(C#CC3CC3)cc2O[C@H]1CN(C)Cc1cccc(F)c1` was tested, and the cytotoxicity call was “inactive”. For `C[C@@H]1CN([C@@H](C)CO)C(=O)Cc2cc(NC(=O)Nc3ccc4c(c3)OCO4)ccc2O[C@H]1CN(C)Cc1ccc(C(=O)Nc2ccccc2N)cc1`, the cytotoxicity call was “inactive”. With `C[C@@H]1CCCCO[C@@H](CN(C)C(=O)CCC(F)(F)F)[C@@H](C)CN([C@@H](C)CO)C(=O)c2cc(NS(=O)(=O)c3ccc(F)cc3)ccc2O1` the cytotoxicity call was “inactive”. `CNC(=O)C[C@H]1CC[C@@H]2[C@H](COC[C@H](O)CN2C(=O)Nc2cccc(OC)c2)O1` was tested, and the cytotoxicity call was “inactive”. For `C[C@H](CO)N1C[C@H](C)[C@@H](CN(C)Cc2ccc(-c3ccccc3)cc2)Oc2ccc(NC(=O)Cc3ccccc3)cc2C1=O`, the cytotoxicity call was “inactive”. With `C[C@@H]1CN([C@H](C)CO)C(=O)c2cc(NC(=O)c3ccncc3)ccc2O[C@H]1CN(C)Cc1ccc(C(=O)O)cc1` the cytotoxicity call was “inactive”. In the case of `O=C(N[C@@H]1CC=CC[C@H](CC(=O)N(CCO)Cc2ccccc2)C(=O)N[C@@H](Cc2ccccc2)COC1=O)OCC1c2ccccc2-c2ccccc21`, the cytotoxicity call is reported as “inactive”. `CCNC(=O)C[C@H]1CC[C@H](NC(=O)C2CC2)[C@H](CO)O1` was tested, and the cytotoxicity call was “inactive”. `CC(C)NC(=O)N(C)C[C@H]1Oc2ccc(NC(=O)Cc3ccccc3)cc2CC(=O)N([C@@H](C)CO)C[C@@H]1C` was tested, and the cytotoxicity call was “inactive”. With `C[C@@H]1CN([C@H](C)CO)C(=O)Cc2cc(NC(=O)Nc3cccc4ccccc34)ccc2O[C@@H]1CN(C)S(=O)(=O)c1ccc(Cl)cc1` the cytotoxicity call was “inactive”. In the case of `C[C@H](CO)N1C[C@H](C)[C@@H](CN(C)Cc2ccc(C(F)(F)F)cc2)Oc2ccc(NC(=O)Nc3ccc(F)cc3)cc2CC1=O`, the cytotoxicity call is reported as “active”. For `Cc1ccc(S(=O)(=O)N[C@@H]2C=C[C@H](CC(=O)NCCN3CCCCC3)O[C@H]2CO)cc1`, the cytotoxicity call was “inactive”. With `C[C@@H]1CCCCO[C@H](CN(C)C(=O)NC2CCCCC2)[C@@H](C)CN([C@H](C)CO)C(=O)c2cc(NC(=O)Nc3ccccc3)ccc2O1` the cytotoxicity call was “inactive”. In the case of `O=C(C[C@@H]1CC=CCCC(=O)OC[C@H](Cc2c[nH]c3ccccc23)NC1=O)N[C@H](CO)Cc1ccccc1`, the cytotoxicity call is reported as “inactive”. `C[C@@H](NS(=O)(=O)C1CN(C(=O)OCc2ccccc2)C1)C(N)=O` was tested, and the cytotoxicity call was “inactive”. With `C[C@H](CO)N1C[C@H](C)[C@@H](CN(C)CC2CC2)Oc2ccc(NS(=O)(=O)c3cccs3)cc2CC1=O` the cytotoxicity call was “inactive”. With `C[C@H]1CN([C@@H](C)CO)C(=O)c2cc(C#CCN(C)C)cnc2O[C@H]1CN(C)S(C)(=O)=O` the cytotoxicity call was “inactive”. In the case of `Cn1cc(-c2[nH]c3cc(NC(=O)[C@H](N)C4CCCCC4)cc4c3c2C=NNC4=O)cn1`, the cytotoxicity call is reported as “active”. With `CC(C)(C)[S@@](=O)N1Cc2cc(C(=O)N3CCc4ccccc4C3)nc(-c3cccc(-c4cncnc4)c3)c2[C@H]1CCO` the cytotoxicity call was “inactive”. For `O=C(CCCCC(=O)N/N=C/c1cc(I)cc(I)c1O)NO`, the cytotoxicity call was “inactive”. `CN(CC(=O)Nc1cccc(S(=O)(=O)N2CCOCC2)c1)CC(=O)Nc1ccc(Cl)c(C(F)(F)F)c1` was tested, and the cytotoxicity call was “inactive”. `C[C@H]1CN([C@@H](C)CO)C(=O)Cc2cc(N(C)C)ccc2O[C@@H]1CN(C)S(=O)(=O)c1ccc(Cl)cc1` was tested, and the cytotoxicity call was “inactive”. `CC(C)NC(=O)N[C@@H]1C=C[C@@H](CC(=O)NCCCN(C)C)O[C@@H]1CO` was tested, and the cytotoxicity call was “inactive”. In the case of `C[C@H](CO)N1C[C@H](C)[C@@H](CN(C)Cc2ccc(Oc3ccccc3)cc2)Oc2c(NC(=O)C3CC3)cccc2C1=O`, the cytotoxicity call is reported as “inactive”. For `COc1ccc(S(=O)(=O)N(C)C[C@H]2OCCCC[C@H](C)Oc3ccc(NC(=O)NC4CCCCC4)cc3C(=O)N([C@@H](C)CO)C[C@H]2C)cc1`, the cytotoxicity call was “inactive”. With `COc1ccc(CN2C[C@H](C)[C@H](OC)CN(C)C(=O)c3cc(NC(=O)c4nc5ccccc5s4)ccc3OC[C@@H]2C)cc1` the cytotoxicity call was “inactive”. `CN(C)c1cc(CNCC(C)(C)C)c(O)c2c1C[C@H]1C[C@H]3[C@H](N(C)C)C(=O)[C@H](C(N)=O)C(=O)[C@@]3(O)C(=O)[C@@H]1C2=O` was tested, and the cytotoxicity call was “inactive”. `C[C@@H]1CN([C@H](C)CO)C(=O)Cc2cc(NC(=O)Cc3ccccc3)ccc2O[C@@H]1CN(C)Cc1ccc(Oc2ccccc2)cc1` was tested, and the cytotoxicity call was “active”. In the case of `C[C@H](CO)N1C[C@H](C)[C@H](CN(C)Cc2ccc(C(F)(F)F)cc2)OCc2ccccc2-c2ccccc2C1=O`, the cytotoxicity call is reported as “inactive”. With `C[C@@H]1CCCCO[C@@H](CN(C)Cc2ccc3c(c2)OCO3)[C@H](C)CN([C@H](C)CO)C(=O)c2cc(NS(=O)(=O)c3ccc(F)cc3)ccc2O1` the cytotoxicity call was “inactive”. `CCCC(=O)Nc1ccc2c(c1)C(=O)N(C)C[C@@H](OC)[C@H](C)CN(S(=O)(=O)c1cn(C)cn1)[C@H](C)CO2` was tested, and the cytotoxicity call was “inactive”. With `C[C@H](CO)N1C[C@H](C)[C@@H](CN(C)C(=O)Nc2ccc3c(c2)OCO3)OCCCC[C@H](C)Oc2ccc(NC(=O)c3ccccc3)cc2C1=O` the cytotoxicity call was “inactive”. `C[C@@H]1CN([C@H](C)CO)C(=O)c2cccc(NC(=O)Nc3ccc(C(F)(F)F)cc3)c2O[C@@H]1CN(C)Cc1ccc(-c2ccccc2)cc1` was tested, and the cytotoxicity call was “active”. In the case of `C[C@H](CO)N1C[C@H](C)[C@H](CN(C)C)OCCCC[C@H](C)Oc2ccc(NC(=O)Nc3cccc4ccccc34)cc2C1=O`, the cytotoxicity call is reported as “inactive”. With `Cc1cc(C(=O)Nc2cccc3c2O[C@@H](CN(C)C(=O)Nc2ccc4c(c2)OCO4)[C@H](C)CN([C@H](C)CO)C3=O)n(C)n1` the cytotoxicity call was “inactive”. `O=C1c2ccccc2C(=O)c2c1ccc(O)c2O` was tested, and the cytotoxicity call was “inactive”.
